# Compounds without any hit were thinned out: in the full panel of roughly 79,000, 15% have a hit. Unmarked numbers belong to inactive results. Activity calls are given as the source filed them. Rule as the data show it: active = growth inhibition above about 70%; inactive = the rest.
# What was measured:
# [1] = NCI Yeast Anticancer Drug Screen. Data for the rad50 strain (AID 155);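 also: 0% = growth of vehicle-only cultures of the same strain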; settings: S. cerevisiae rad50 strain growth inhibition; at 50.0 µM; hits give high values
# Procedure, shortened: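 Yeast carrying a defined DNA repair defect were exposed to test compounds, and growth was compared with vehicle-treated controls to give percent inhibition.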
# [2] = NCI Yeast Anticancer Drug Screen. Data for the mec2-1 strain (AID 157); settings: S. cerevisiae mec2-1 strain, at 50.0 µM, hits give high values
# Procedure, shortened: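 Each compound was tested on mec2-1 yeast, a strain altered in DNA damage repair or cell cycle control. Growth inhibition is reported relative to vehicle.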
# [3] = NCI Yeast Anticancer Drug Screen. Data for the sgs1 mgt1 strain (AID 161);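 also: 0% = growth of cultures given vehicle only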; settings: S. cerevisiae sgs1 mgt1 strain, at 50.0 µM, hits give high values
# Procedure, shortened: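 Read-out: growth inhibition vs vehicle controls. Cells: mutant yeast strain deficient in DNA damage repair.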
# [4] = NCI Yeast Anticancer Drug Screen. Data for the cln2 rad14 strain (AID 165);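 also: 0% = growth equal to vehicle treated cultures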; settings: S. cerevisiae cln2 rad14 strain, at 50.0 µM, hits give high values
# Procedure, shortened: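 Test compounds were added to cln2 rad14 yeast cultures; inhibition of growth was then determined by comparison with vehicle treatment.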
# [5] = NCI Yeast Anticancer Drug Screen. Data for the bub3 strain (AID 167); settings: S. cerevisiae bub3 mutant strain, at 50.0 µM, hits give high values
# Procedure, shortened: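 Compounds were applied to a genetically altered yeast strain carrying a cell-cycle control defect. Growth inhibition was scored against vehicle-treated controls.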
# [6] = NCI Yeast Anticancer Drug Screen. Data for the mlh1 rad18 strain (AID 175); settings: S. cerevisiae mlh1 rad18 strain growth inhibition; at 50.0 µM; hits give high values
# Procedure, shortened: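 Inhibition values reflect reduced growth of mutant yeast versus vehicle-treated controls following compound exposure; the mutations affect DNA damage repair.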
Structure (SMILES),growth inhibition [1],growth inhibition [2],growth inhibition [3],growth inhibition [4],growth inhibition [5],growth inhibition [6]
Nc1ccccc1Sc1ccc(C(=O)O)cc1[N+](=O)[O-],19.6%,20.2%,7.75%,-3.55%,22.2%,-6.5%
CCOC(=O)CN=C1NNS(=O)(=O)c2ccccc21,3.55%,-17.4%,-10.2%,28.4%,-23.1%,6.35%
CC(=O)N(C)c1ccc(C)cc1,-14.9%,-1.05%,-4.35%,-27.6%,-4.2%,7%
Cc1ccc(CNC(=O)NCCCCCCNC(=O)NCc2ccc(C)cc2)cc1,-29.4%,-6.45%,-9.95%,-20.3%,-2.95%,-1.1%
O=C1Nc2ccc(Br)cc2C1(O)Cc1cccc([N+](=O)[O-])c1 (configuration not stated),7.35%,12.2%,13.5%,3.55%,-12.9%,11.8%
C/C(=N\NC(=O)CCCCC(=O)N/N=C(\C)c1ccc(C)cc1)c1ccc(C)cc1,-3.65%,-11.3%,10.4%,-45.7%,-1.9%,-2.7%
CC1OC(OC2C(O)CC(OC3C(O)CC(OC4CCC5(C)C(CCC6C5CCC5(C)C(C7=CC(=O)OC7)CCC65O)C4)OC3C)OC2C)CC(O)C1O (configuration not stated),7.6%,2.4%,-17.5%,16.8%,6.65%,27.2%
CCN(CC)CC(C)(C)C(=O)/C=C/c1ccc(C)cc1,39.5%,12.8%,57.5%,3.9%,-13.4%,19.9%
CC1(c2ccccc2)N=C(C(N)=O)c2[nH]cnc2N1 (configuration not stated),-11.8%,-41.1%,-29.1%,1.85%,8.7%,-11.8%
O=C1C=C(Nc2ccccc2C(=O)CC(=O)C(=O)Nc2ccc(Cl)cc2)c2ccccc2C1=O,5.05%,0.95%,6.9%,-3.05%,42.5%,9.8%
Nc1ccc(S(=O)(=O)O)c(N)c1,10.2%,9.05%,-3.5%,-0.3%,13.1%,3.95%
CC(C)C(O)C(C)(C)CO (configuration not stated),10.7%,-15.2%,4.75%,2.3%,11.1%,32.6%
Nc1ccncc1CCc1ccccc1,5.5%,-16.2%,-2.05%,12.8%,-18%,3.1%
c1ccc2sc(-c3nc4ccccc4s3)nc2c1,26.3%,11.7%,5.55%,-21.7%,8.3%,12.4%
O=C(c1ccccc1)c1cc(Br)c2cccc3c2c1CC3,11.6%,-7.6%,-1.5%,14.3%,20.4%,-3%
Nc1[nH]c(=S)nc2nc3c(c(-c4ccccc4)c12)CCCC3,-45.9%,-13.5%,6.95%,-3.05%,-13.6%,-14.4%
O=C(OC1C#CCSCC#C/C=C\1)c1ccc2c(c1)C(=O)c1ccccc1C2=O (configuration not stated),-0.05%,-34%,-53.2%,-37%,-16.9%,-61.6%
C/C(=N\NC(N)=S)c1sc(-n2nc(-c3ccccc3)cc2-c2ccccc2)nc1C,4.65%,-18.2%,12.2%,0.25%,26.6%,15.7%
Nc1ccccc1Br,29.6%,34.5%,21.4%,-31%,12.2%,20.6%
NC(N)=NC(N)=Nc1cccc(S(=O)(=O)c2cccc(N=C(N)N=C(N)N)c2)c1,8.1%,-0.55%,-0.1%,12.8%,-3.95%,13.2%
COC(=O)CNC(=O)Nc1cc(N2C(=O)ON3C2C(C)(C)N(O)C3(C)C)ccc1C (configuration not stated),2.95%,13.8%,16.9%,20.6%,15.2%,-22.6%

Structure (SMILES),growth inhibition [1],growth inhibition [2],growth inhibition [3],growth inhibition [4],growth inhibition [5],growth inhibition [6]
COC1NC(=O)Oc2ccccc21 (configuration not stated),-6.25%,29.5%,-8.95%,-3.3%,-12.5%,-19.4%
CC(C)N(CC(=O)NC(=O)c1ccccc1)Cc1ccccc1,3.5%,-8.4%,-1.95%,-30.1%,-1.5%,-11.7%
Cc1c(N2CCCC2)cc2c(c1-n1cccc1)C(C)(C)CC2(C)C,-21%,-14.2%,1.55%,16.3%,6.7%,2.8%
NC(N)=NNC(=S)S,10.9%,-5.15%,23.5%,5.1%,20.3%,12.8%
O=C1CSC(c2ccc(F)cc2)N1c1nncs1 (configuration not stated),5.2%,3.65%,9.7%,3.6%,31.6%,7.45%
c1ccc(-c2ccc(-c3nnc(-c4ccc(-c5ccccc5)cc4)o3)cc2)cc1,-0.95%,-10.4%,2.7%,-35.6%,-2.6%,-3.1%
O=C(NC(=O)C1(C(=O)O)CCCC1)Nc1ccccc1,7.95%,-7.05%,6.4%,-39.1%,27.4%,-9.15%
C(=N/n1nnc(-c2ccccc2)n1)/c1ccccc1,-2.4%,-10.1%,-3%,-44.1%,-5.3%,-6.05%
C/C(N)=N/C(=O)OCCOC(=O)/N=C(\C)N,-2.25%,8.3%,-9.35%,-5.3%,15%,1.9%
C=CC[N+](C)(CC=C)CC[N+](C)(CC=C)CC=C,-15%,1.35%,-14.9%,-43.5%,1.6%,-18.4%
O=COC1CCCCCC1,-8.55%,-28.9%,-11.1%,7.9%,-5.9%,12.9%
N#CC(NC(=O)NCCCl)c1ccccc1 (configuration not stated),-8.8%,-12.2%,-1.4%,-41.1%,11.4%,2.6%
Cc1ccc(S(=O)(=O)/C=C(\I)c2ccc([N+](=O)[O-])cc2)cc1,98.8% (active),99.2% (active),99.3% (active),98.8% (active),98.9% (active),99.1% (active)
OCCCN1CCCCC1,-2.7%,-13.6%,1.05%,15.8%,-1%,3.95%
CC(C)OC(=O)C(=O)Nc1cccc(Cl)c1,-3.45%,-14.1%,-29.5%,-65.8%,-15.3%,-2.5%
CC(C)NC(=O)OCc1c(COC(=O)NC(C)C)c(S(=O)c2ccccc2)n2c1CCC2 (configuration not stated),12.6%,5.3%,9.05%,-27.1%,18.6%,-6.4%
C[N+](C)(C)C=Nc1cccc2c1CCCC2,2.6%,-37.8%,-26.4%,-7.05%,6.05%,1.55%
CC(=O)OCC1OC(n2cc(F)c(=O)[nH]c2=O)C(NC(=O)N(CCCl)N=O)C(OC(C)=O)C1OC(C)=O (configuration not stated),2.4%,-13.9%,12.8%,10.8%,0.9%,-5.85%
Nc1c(I)cc([N+](=O)[O-])cc1I,32.8%,2.6%,18%,-16.4%,25.9%,19.9%
c1ccc2cc3c(cc2c1)OP1(=NP2(=NP4(=N1)Oc1cc5ccccc5cc1O4)Oc1cc4ccccc4cc1O2)O3,67.7%,28.1%,33.6%,18.8%,15.7%,12.6%
NNC(=O)c1ccco1,27.2%,-3.85%,-14.3%,20.8%,-2.1%,15.8%

# From PubChem BioAssay (NCI)
